# Results filed as inconclusive are left out. A call without a number means that no potency is given here. Values without a mark were called inactive. Activity calls are given as the source filed them. Unless noted, calls follow the shape of the full dose curve.
# Experiments:
# [1] = qHTS for Inhibitors of the Functional Ribonucleoprotein Complex (vRNP) of Lassa (LASV) Arenavirus: LASV Primary Screen - GLuc reporter signal (AID 1347082; calls by dose curve; tested in HEK293 reporter line; also: series mostly up to about 57 µM; nearly all actives have a fitted effect of over 60% in size)
# [2] = qHTS for Inhibitors of the Functional Ribonucleoprotein Complex (vRNP) of Lassa (LASV) Arenavirus: Viability assay - alamar blue signal for LASV Primary Screen (AID 1347083; calls by dose curve; tested in HEK293 reporter line; also: nearly all actives have a fitted effect of over 80% in size; also: potency is read from the fitted curve at half-maximal effect; as to activity change, negative = reduced viability: series mostly up to about 57 µM)
# [3] = qHTS for Inhibitors of the Functional Ribonucleoprotein Complex (vRNP) of Lymphocytic Choriomeningitis Arenaviruses (LCMV): Viability assay - alamar blue signal for LCMV Primary Screen (AID 1347085; calls by dose curve; tested in HEK293 reporter line; also: nearly all actives have a fitted effect of over 80% in size; also: potency is read from the fitted curve at half-maximal effect; as to activity change, negative = lower viability: series mostly up to about 57 µM)
# [4] = target: Nucleoprotein (Lymphocytic choriomeningitis virus (strain Armstrong)) (UniProt P09992); assay: qHTS for Inhibitors of the Functional Ribonucleoprotein Complex (vRNP) of Lymphocytic Choriomeningitis Arenaviruses (LCMV): LCMV Primary Screen - GLuc reporter signal (AID 1347086); also: series mostly up to about 57 µM; nearly all actives have a fitted effect of over 70% in size
# Nucleoprotein (Lymphocytic choriomeningitis virus (strain Armstrong)), sequence (P09992 whole entry, looked up): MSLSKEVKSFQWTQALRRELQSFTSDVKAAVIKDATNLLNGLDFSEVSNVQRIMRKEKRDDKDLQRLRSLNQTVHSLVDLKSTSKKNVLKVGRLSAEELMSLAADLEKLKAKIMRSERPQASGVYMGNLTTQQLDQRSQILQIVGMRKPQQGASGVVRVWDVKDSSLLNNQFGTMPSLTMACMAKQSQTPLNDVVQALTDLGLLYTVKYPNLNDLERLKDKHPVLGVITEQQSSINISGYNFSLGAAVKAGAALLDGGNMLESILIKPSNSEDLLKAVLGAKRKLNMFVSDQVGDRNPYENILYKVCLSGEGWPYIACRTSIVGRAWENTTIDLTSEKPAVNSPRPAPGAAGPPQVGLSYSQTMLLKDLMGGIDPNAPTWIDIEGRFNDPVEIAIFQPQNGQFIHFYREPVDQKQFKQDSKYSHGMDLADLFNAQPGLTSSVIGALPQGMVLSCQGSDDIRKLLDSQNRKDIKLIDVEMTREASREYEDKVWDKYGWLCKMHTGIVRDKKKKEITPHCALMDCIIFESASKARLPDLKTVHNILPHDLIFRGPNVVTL
# [5] = NS1 protein of Zika virus - qHTS assay to identify small molecule inhibitors in human HEK 293 cells (AID 1347053; active = well fitted curve in the direction sought with a large enough effect; an effect the other way counts as inactive or inconclusive; also: series mostly up to about 46 µM; nearly all actives have a fitted effect of over 55% in size)
# Procedure, shortened: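 In this cell-based screen, HEK 293 cultures received compound for one hour before Zika MR766 at MOI = 0.5. NS1 was quantified 24 hours later by TR-FRET, normalized to virus-free wells and infected wells.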
# [6] = qHTS of pediatric cancer cell lines to identify multiple opportunities for drug repurposing: Primary screen for SJ-GBM2 cells (AID 1347091; active = well fitted curve in the direction sought with a large enough effect; an effect the other way counts as inactive or inconclusive)
# Procedure, shortened: (§1)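 Cell viability, CellTiter-Glo luminescence; 500-1,000 cells/well, 8- or 11-point titration, 48 h compound exposure at 37 degrees C, 5% CO2. Controls: DMSO neutral, bortezomib 2.3 µM final as positive.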
# [7] = qHTS of pediatric cancer cell lines to identify multiple opportunities for drug repurposing: Primary screen for A673 cells (AID 1347092; active = well fitted curve in the direction sought with a large enough effect; an effect the other way counts as inactive or inconclusive; also: nearly all actives have a fitted effect of over 45% in size; also: potency is read from the fitted curve at half-maximal effect)
# Procedure, shortened: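 A673 cells (500-1,000 cells/well) were treated 48 hours at 37 degrees C with compounds at 11-point (0.78 nM to 46 µM) or 8-point (0.59 nM to 46 µM) dilutions. Viability read by CellTiter-Glo luminescence; concentration-response curves fitted.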
# [8] = qHTS of pediatric cancer cell lines to identify multiple opportunities for drug repurposing: Primary screen for SK-N-MC cells (AID 1347093; active = well fitted curve in the direction sought with a large enough effect; an effect the other way counts as inactive or inconclusive; also: potency is read from the fitted curve at half-maximal effect)
# Procedure, shortened: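 Metabolically active cells were quantified by ATP-dependent luminescence (CellTiter-Glo, 15 min at room temperature) following 48 h treatment. Cells had been plated at 500-1,000 per well and settled for 5 h beforehand.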
# [9] = qHTS of pediatric cancer cell lines to identify multiple opportunities for drug repurposing: Primary screen for BT-37 cells (AID 1347094; active = well fitted curve in the direction sought with a large enough effect; an effect the other way counts as inactive or inconclusive; also: potency is read from the fitted curve at half-maximal effect)
# Procedure, shortened: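 Quantitative HTS format: each compound titrated (MIPE 11 points from 0.78 nM, NPC 8 points from 0.59 nM) onto cells plated 5 hours earlier. After 48 h at 37 degrees C, CellTiter-Glo luminescence was recorded.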
# [10] = qHTS of pediatric cancer cell lines to identify multiple opportunities for drug repurposing: Primary screen for U-2 OS cells (AID 1347096; active = well fitted curve in the direction sought with a large enough effect; an effect the other way counts as inactive or inconclusive; also: nearly all actives have a fitted effect of over 50% in size; also: potency is read from the fitted curve at half-maximal effect)
# Procedure, shortened: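 Cells (500-1,000/well) rested 5 h, then received compounds for 48 h; metabolically active cells were measured by CellTiter-Glo luminescence. Final concentrations spanned up to 46 µM (MIPE, 11-point) or 0.59 nM-46 µM (NPC, 8-point) in primary screens, 11-point in follow-ups.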
# [11] = qHTS of pediatric cancer cell lines to identify multiple opportunities for drug repurposing: Primary screen for TC32 cells (AID 1347089; active = well fitted curve in the direction sought with a large enough effect; an effect the other way counts as inactive or inconclusive; also: nearly all actives have a fitted effect of over 60% in size; also: potency is read from the fitted curve at half-maximal effect)
# Procedure, shortened: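 TC32 cells, 500-1,000/well in growth medium, compound-treated 48 h at 37 °C; viability from CellTiter-Glo luminescence. Primary screen: MIPE 11-point (0.78 nM–46 µM final), NPC 8-point (0.59 nM–46 µM final); confirmatory at 11-point dilutions.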
# [12] = qHTS of pediatric cancer cell lines to identify multiple opportunities for drug repurposing: Primary screen for DAOY cells (AID 1347090; active = well fitted curve in the direction sought with a large enough effect; an effect the other way counts as inactive or inconclusive; also: potency is read from the fitted curve at half-maximal effect; nearly all actives have a fitted effect of over 55% in size)
# Procedure, shortened: as §1
compound,measurement,setting,value
CCn1ccc(NS(=O)(=O)c2ccc(N)cc2)nc1=O,Potency,[1],inactive
same,Potency,[2],inactive
same,Potency,[3],inactive
same,Potency,[4],inactive
Cc1onc(-c2ccccc2)c1C(=O)N[C@@H]1C(=O)N2[C@@H](C(=O)O)C(C)(C)S[C@@H]12,Potency,[1],inactive
same,Potency,[2],inactive
C[C@]12CC[C@H]3[C@@H](CC[C@@]45O[C@H]4C(O)=C(C#N)C[C@]35C)[C@H]1CC[C@H]2O,outcome,[5],inactive
same,Potency,[1],inactive
same,Potency,[2],inactive
same,Potency,[6],inactive
same,Potency,[7],18.7 µM (active)
same,Potency,[8],3.32 µM (active)
same,Potency,[9],inactive
same,Potency,[10],inactive
CO[C@H]1C[C@@H]2CC[C@@H](C)[C@@](O)(O2)C(=O)C(=O)N2CCCC[C@@H]2C(=O)O[C@H]([C@@H](C)C[C@@H]2CC[C@H](O)[C@H](OC)C2)CC(=O)[C@H](C)C=C(C)[C@@H](O)[C@@H](OC)C(=O)[C@H](C)C[C@H](C)C=CC=CC=C1C,Potency,[1],inactive
same,Potency,[2],2.7 nM (active)
same,Potency,[3],12.2 nM (active)
O=C1OC(CCN2CCCCC2)OC1(c1ccccc1)c1ccccc1 (stereo not given),outcome,[5],inactive
same,Potency,[1],inactive
same,Potency,[2],inactive
same,Potency,[3],inactive
same,Potency,[4],inactive
same,Potency,[11],inactive
same,Potency,[9],inactive
same,Potency,[10],inactive
Nc1nc2ccc(OC(F)(F)F)cc2s1,Potency,[1],inactive
O=C(CCCl)NCCc1ccccc1,Potency,[1],inactive
same,Potency,[2],inactive
same,Potency,[3],inactive
same,Potency,[4],inactive
COc1cccc2c1C(=O)c1c(O)c3c(c(O)c1C2=O)C[C@@](O)(C(=O)CO)CC3OC1CC(N2CCOC(OC)C2)C(O)C(C)O1 (stereo not given in full),outcome,[5],inactive
same,Potency,[11],26.4 nM (active)
same,Potency,[12],42.2 nM (active)
same,Potency,[7],0.0266 µM (active)
same,Potency,[8],0.0084 µM (active)
same,Potency,[9],27.6 nM (active)
same,Potency,[10],266 nM (active)
O=c1c(C2CC(c3ccc(-c4ccc(Br)cc4)cc3)Cc3ccccc32)c(O)sc2ccccc12 (stereo not given),outcome,[5],inactive
same,Potency,[1],inactive
same,Potency,[2],inactive
same,Potency,[3],inactive
same,Potency,[4],inactive
same,Potency,[11],inactive
same,Potency,[7],inactive
same,Potency,[10],inactive
Nc1nc2[nH]cc(CCc3ccc(C(=O)N[C@@H](CCC(=O)O)C(=O)O)cc3)c2c(=O)[nH]1,Potency,[1],inactive
same,Potency,[2],inactive
Cc1ncc([N+](=O)[O-])n1CC(C)O (stereo not given),Potency,[1],inactive
same,Potency,[2],inactive
same,Potency,[3],inactive
NCCCC[C@H](N[C@@H](CCc1ccccc1)C(=O)O)C(=O)N1CCC[C@H]1C(=O)O,Potency,[1],inactive
same,Potency,[2],inactive
same,Potency,[3],inactive
same,Potency,[4],inactive
NC(N)=NCCN1CCCCCCC1,"activity change, negative = inhibition",[1],1.43% [at 0.757 µM]
same,"activity change, negative = reduced viability",[2],1.98% [at 0.757 µM]
same,"activity change, negative = lower viability",[3],5.22% [at 0.757 µM]
same,"activity change, negative = inhibition",[4],-0.256% [at 0.757 µM]
Nc1ccc(S(=O)(=O)c2ccc(N)cc2)cc1,Potency,[1],inactive
same,Potency,[2],inactive
same,Potency,[3],inactive
same,Potency,[4],inactive
CNC[C@H](O)c1cccc(O)c1,Potency,[1],inactive
same,Potency,[2],inactive
same,Potency,[3],inactive
same,Potency,[4],inactive
CCN[C@H]1CN(CCCOC)S(=O)(=O)c2sc(S(N)(=O)=O)cc21,Potency,[1],inactive
same,Potency,[2],inactive
same,Potency,[3],inactive
same,Potency,[4],inactive
CC(C)OC(=O)OCOP(=O)(CO[C@H](C)Cn1cnc2c(N)ncnc21)OCOC(=O)OC(C)C,Potency,[1],inactive
same,Potency,[2],inactive
same,Potency,[3],inactive
same,Potency,[4],inactive
O=C(O)[C@@H]1CSCN1,Potency,[1],inactive
same,Potency,[2],inactive
same,Potency,[3],inactive
same,Potency,[4],inactive
NNC(=O)c1ccncc1,Potency,[1],inactive
same,Potency,[2],inactive
same,Potency,[3],inactive
same,Potency,[4],inactive
NS(=O)(=O)c1cc2c(cc1C(F)(F)F)NC(Cc1ccccc1)NS2(=O)=O (stereo not given),Potency,[1],inactive
same,Potency,[2],inactive
same,Potency,[3],inactive
same,Potency,[4],inactive
O=C(O)c1cc(=O)c2ccccc2o1,Potency,[1],inactive
same,Potency,[2],inactive
same,Potency,[3],inactive
same,Potency,[4],inactive
Cc1ccc(-c2ncc(Cl)cc2-c2ccc(S(C)(=O)=O)cc2)cn1,Potency,[1],inactive
same,Potency,[2],inactive
same,Potency,[3],inactive
same,Potency,[4],inactive
CCC(C)(CN(C)C)OC(=O)c1ccccc1 (stereo not given),Potency,[1],inactive
same,Potency,[2],inactive
same,Potency,[3],inactive
same,Potency,[4],inactive
O=S(=O)(O)c1ccc2nc(-c3ccccc3)[nH]c2c1,Potency,[1],inactive
same,Potency,[2],inactive
same,Potency,[3],inactive
same,Potency,[4],inactive
CCOCCn1c(C2CCN(CCc3ccc(C(C)(C)C(=O)O)cc3)CC2)nc2ccccc21,Potency,[1],inactive
same,Potency,[2],inactive
same,Potency,[3],inactive
same,Potency,[4],inactive
O=C(COCCOCCOCC(=O)Nc1c(I)cc(I)c(C(=O)O)c1I)Nc1c(I)cc(I)c(C(=O)O)c1I,Potency,[1],inactive
same,Potency,[2],inactive
same,Potency,[3],inactive
same,Potency,[4],inactive
CCCCCN(CCCOC)C(=O)C(CCC(=O)O)NC(=O)c1ccc(Cl)c(Cl)c1 (stereo not given),Potency,[1],inactive
same,Potency,[2],inactive
same,Potency,[3],inactive
same,Potency,[4],inactive
CC(=O)c1ccc(OCC(=O)N2CCCCC2)cc1,Potency,[1],inactive
same,Potency,[2],inactive
same,Potency,[3],inactive
same,Potency,[4],inactive
COC(=O)c1cccnc1,Potency,[1],inactive
same,Potency,[2],inactive
same,Potency,[3],inactive
same,Potency,[4],inactive
C[N+]1(C)CCCC(OC(=O)C(O)(c2ccccc2)c2ccccc2)C1 (stereo not given),Potency,[1],inactive
same,Potency,[2],inactive
same,Potency,[3],inactive
same,Potency,[4],inactive
CN1CCN(CC(=O)N2c3ccccc3C(=O)Nc3cccnc32)CC1,Potency,[1],inactive
same,Potency,[2],inactive
same,Potency,[3],inactive
same,Potency,[4],inactive

# Source: PubChem BioAssay (NCATS)
